Laboratory results published in PubChem BioAssay (NCATS).
Results filed as inconclusive are left out. Calls of active or inactive are those of the source. Unless noted, calls come from the whole dose curve; as a rule, active = well fitted curve in the direction sought with a large enough effect; inconclusive = small, poorly fitted or top-dose-only effect, or another doubt; inactive = no such curve, though single readings can be large; an effect the other way counts as inactive or inconclusive. Non-standard residues stand in square brackets, D forms with d. Residues, ends and D or L forms follow the SMILES beside them. *: point of attachment. Sta = CC(C)C[C@H](N)[C@@H](O)CC(=O)O; Isovaleryl = CC(C)CC(=O)*

Assays:
[1] = Quantitative High-Throughput drug screen in 47 multiple myeloma cell lines against the NCATS MIPE library collection: OPM2_DSMZ cell viability assay (AID 1919872); note: nearly all actives have a fitted effect of over 30% in size
In short: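 CellTiter-Glo ATP luminescence gave viability after 48 h compound treatment at 37C of 500 multiple myeloma cells per well. Normalisation used DMSO-only wells as 100% and media-only wells as 0% viability; primary qHTS of approved and investigational drugs.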

[2] = Quantitative High-Throughput drug screen in 47 multiple myeloma cell lines against the NCATS MIPE library collection: KMS11_JCRBsus cell viability assay (AID 1919873); note: nearly all actives have a fitted effect of over 50% in size
In short: (§1)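 qHTS format: cells plated (500/well), pin-dosed with MIPE 4.0 compounds, kept 48 h at 37 °C. Readout was CellTiter-Glo luminescence, median RLU.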

[3] = Quantitative High-Throughput drug screen in 47 multiple myeloma cell lines against the NCATS MIPE library collection: KMS28BM_JCRB cell viability assay (AID 1919874); note: nearly all actives have a fitted effect of over 35% in size
In short: as §1

[4] = qHTS drug screen for cell cycle checkpoint inhibitors in PARPi-resistant BRCA-mutant ovarian cancer cell lines. (AID 1963452; calls by dose curve); conditions: PEO1/OlaR viability, CellTiter-Glo luminescence, 96 h; for Z-AUC: stronger effect = lower value
In short: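 PEO1, PEO4 and PEO1/OlaR ovarian cancer cells, 600 per well, exposed 96 h at 37C to a dilution series. Viability read by CellTiter-Glo luminescence, normalized to DMSO and empty wells; activity summarized as Z-AUC.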

[5] = qHTS for identification of novel therapeutic agents for treatment of microphthalmiaassociated transcription factor (MiT) renal cell carcinoma (RCC) (AID 1963991; calls by dose curve); conditions: CellTiter-Glo, 48 h; for z-score: stronger effect = lower value
In short: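 Three TFE3-fusion RCC lines (UOK109, UOK124, UOK145), 500 cells/well in complete medium, were treated with MIPE 4.0 compounds for 48 hours at 37 C. Viability was by CellTiter-Glo luminescence, normalized to DMSO (100%) and empty wells (0%); curves fitted over 11 concentrations.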

[6] = qHTS profiling for inhibitors of Plasmodium falciparum proliferation (AID 504749);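 for activity, negative = inhibition: 0% = DMSO vehicle and full inhibition = artemisinin control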; for all read-outs here: nearly all actives have a fitted effect of over 60% in size; conditions: P. falciparum in erythrocytes, SYBR Green DNA, 72 h; for activity, negative = inhibition: at 28.7 µM (top of the series)
In short: (§2)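 Quantitative HTS: compounds pinned into medium, infected erythrocytes added (0.3% parasitemia, 2.5% hematocrit), 72 h culture at 37 C under 5% CO2. Saponin/Triton lysis with SYBR Green I, overnight RT, then fluorescence read.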

[7] = test system: 3D7; experiment: as above; conditions: P. falciparum in erythrocytes, SYBR Green DNA, 72 h; series mostly up to 28.7 µM
In short: as §2

[8] = test system: 7G8; experiment: as above; conditions: P. falciparum in erythrocytes, SYBR Green DNA, 72 h; series mostly up to 28.7 µM
In short: as §2

[9] = test system: AA1029; experiment: as above; conditions: P. falciparum in erythrocytes, SYBR Green DNA, 72 h; series mostly up to 28.7 µM
In short: as §2

[10] = test system: AS120; experiment: as above; conditions: P. falciparum in erythrocytes, SYBR Green DNA, 72 h; series mostly up to 28.7 µM
In short: as §2

[11] = measured here: PEO1 parental Z-AUC
[12] = TFE3-RCC UOK109 viability, measured here: UOK109 Z-AUC
[13] = TFE3-RCC viability, measured here: UOK124 Z-AUC
[14] = TFE3-RCC viability, measured here: UOK145 Z-AUC
Potency is the fitted concentration of half-maximal effect.

Row | Compound | Potency [1] | Potency [2] | Potency [3] | Z-AUC [4] | Z-AUC [4, 11] | Z-AUC ([4]; measured here: PEO4 Z-AUC) | z-score [5, 12] | z-score [5, 13] | z-score [5, 14] | activity, negative = inhibition ([6]; parasite line A) | activity, negative = inhibition ([6]; parasite line B) | Potency [7] | Potency [8] | Potency [9] | Potency [10] | Potency [4] | Potency ([5]; TFE3-RCC UOK109 viability, active = Z-AUC below -0.8 in all three lines) | Potency ([6]; parasite line A) | Potency ([6]; parasite line B)
1 | CS(=O)(=O)OCCCCOS(C)(=O)=O | inactive | inactive | inactive | 0.989 (inactive) | 0.976 | 1.46 | 1.01 | 2.44 | 1.02 | 5.89% (inactive) | -1.27% (inactive) | inactive | inactive | inactive | inactive | – | – | – | –
2 | CCN(CC)CCOc1ccc(Nc2ncc3cc(-c4c(Cl)cccc4Cl)c(=O)n(C)c3n2)cc1 | 1180 nM (active) | 41.8 nM (active) | 526 nM (active) | – | -1.55 | -1.25 | -2.53 | -3.17 | -2.04 | – | – | – | – | – | – | 155 nM (active) | 11.8 nM (active) | – | –
3 | Oc1ccc2ccccc2c1SSc1c(O)ccc2ccccc12 | 20900 nM (active) | 13200 nM (active) | 23500 nM (active) | -0.118 (inactive) | 0.665 | 0.501 | – | – | – | – | – | – | – | – | – | – | – | – | –
4 | CCOC(=O)C1=C(O)C(=O)N(Cc2ccccc2)C1 | inactive | inactive | inactive | 1.25 (inactive) | 1.01 | 1.38 | 0.919 | 0.303 | 0.693 | – | – | – | – | – | – | – | – | – | –
5 | Nc1ncn([C@H]2C[C@H](O)[C@@H](CO)O2)c(=O)n1 | inactive | 590 nM (active) | inactive | 1.63 (inactive) | -0.11 | -0.207 | – | – | – | – | – | – | – | – | – | – | – | – | –
6 | CCCCN(CCCC)CCC(O)c1cc2c(Cl)cc(Cl)cc2c2cc(C(F)(F)F)ccc12 (stereo not given) | inactive | inactive | inactive | -0.995 (inactive) | -1.16 | -0.882 | 0.318 | 0.539 | 0.552 | – | – | 3.2 nM (active) | 1.1 nM (active) | 6.3 nM (active) | 5.6 nM (active) | – | – | 7.9 nM (active) | 5.6 nM (active)
7 | CC(C)CC(=O)N[C@H](C(=O)N[C@H](C(=O)N[C@@H](CC(C)C)[C@@H](O)CC(=O)N[C@@H](C)C(=O)N[C@@H](CC(C)C)[C@@H](O)CC(=O)O)C(C)C)C(C)C (Isovaleryl-VV[Sta]A[Sta]-OH) | inactive | inactive | inactive | 0.839 (inactive) | 0.464 | 0.507 | 0.353 | 0.618 | 0.758 | – | – | – | – | – | – | – | – | – | –
8 | CCC1=C(C)CN(C(=O)NCCc2ccc(S(=O)(=O)NC(=O)NC3CCC(C)CC3)cc2)C1=O (stereo not given) | inactive | inactive | inactive | -0.196 (inactive) | 0.246 | 0.144 | 0.704 | 0.513 | 0.718 | 6.02% (inactive) | 7.16% (inactive) | inactive | inactive | inactive | inactive | – | – | – | –
